Experimental findings from PubChem BioAssay are described below.

A number with no mark means an inactive call. No rule for the calls is given here.

Chain of Pantothenate synthetase (Mycobacterium tuberculosis (strain ATCC 25618 / H37Rv)) (P9WIL5 whole entry, looked up): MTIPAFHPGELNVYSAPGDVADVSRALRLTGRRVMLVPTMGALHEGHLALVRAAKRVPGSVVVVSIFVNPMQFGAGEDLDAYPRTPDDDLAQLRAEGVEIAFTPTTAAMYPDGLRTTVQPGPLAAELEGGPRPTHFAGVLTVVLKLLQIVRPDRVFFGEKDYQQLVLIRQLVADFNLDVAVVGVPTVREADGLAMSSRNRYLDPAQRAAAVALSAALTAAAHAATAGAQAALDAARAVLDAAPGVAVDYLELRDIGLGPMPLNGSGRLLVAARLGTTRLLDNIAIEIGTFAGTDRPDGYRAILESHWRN

This assay has as its target Pantothenate synthetase (Mycobacterium tuberculosis (strain ATCC 25618 / H37Rv)) (UniProt P9WIL5). Briefly: Recombinant Mtb pantothenate synthetase (PanC) inhibitors, coupled enzyme, confirmatory (AID 375).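 Also: 0% = full reaction with vehicle and 100% = no enzyme background.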 To be noted: coupled enzyme assay; at 10 µM, active compounds read high.
What is called inhibition is the change of the read-out against control, counted positive when it falls. Take `CC(=O)OCC1=C(C(=O)O)N2C(=O)[C@@H](NC(=O)Cc3cccs3)[C@H]2SC1`: the inhibition is 0%.
With `COc1ccccc1C1(CC(=O)N2CCOCC2)CCOC(C(C)C)C1` (stereo not given) the figure was 2%; with `Cc1nnc(C)c2c(C)n(Cc3ccc4c(c3)OCO4)c(C)c12`, 0%; with `Cc1noc(C)c1CSc1ccccc1C(=O)N1CCN(c2ccccc2)CC1`, 0%.
Take `O=C(c1ccco1)N1CCN(S(=O)(=O)c2ccc3c(c2)CCN3C(=O)C2CCC2)CC1`: the inhibition was 0%.
On to `COc1ccccc1N1CCN(C(=O)c2oc3cc(C)c(C)cc3c2C)CC1`, for which the inhibition is 0%.
As for `CC1(C)NC(=O)N(CC(O)CN2CCCCC2)C1=O` (stereo not given), the inhibition was 0%.
For the molecule `CCOC(=O)N1CCC(Nc2ncnc3c2cnn3-c2ccc(C)cc2C)CC1`, the inhibition is 3%.
For the molecule `COc1ccc(S(=O)(=O)Cc2ccc(C(=O)NCCc3ccc(S(N)(=O)=O)cc3)o2)cc1`, the inhibition was 0%.
In the case of `O=C(NCCCN1CCOCC1)c1ccc(CS(=O)(=O)c2c(Cl)cccc2Cl)o1` it was 0%; in that of `O=C(Nc1ccon1)c1cccc(S(=O)(=O)N2CCCC2)c1`, 2%; in that of `Cc1cc(C)c(C#N)c(SCc2[nH]nc3c2C(c2ccccc2)C(C#N)=C(N)O3)n1` (stereo not given), 0%.
With `COC(=O)C1=C(C)OC(N)=C(C#N)C1c1c(C)nn(-c2ccccc2)c1Cl` (stereo not given) the figure was 0%; with `O=C1CC(N2CCC(C(=O)N3CCCCC3)CC2)C(=O)N1` (stereo not given), 11%.
With `N#CC1=C(SCc2ccccc2)NC(=O)C(C#N)C12CCCC2` (stereo not given) the figure was 2%; with `COc1ccc(NC(=O)CN2CCCCC2)cc1`, 0%.
Turning to `COc1ccccc1OCc1nc2ccccc2[nH]1`, the inhibition was 0%.
With `CCOc1ccc(NC(=O)Cn2nnc(-c3ccccc3F)n2)cc1` the figure was 2%.
`O=C(c1ccc(Cl)c(F)c1F)N1CCCC1`: the inhibition is 3%.
With `COCCNC(=O)CN1CCN(C(c2ccccc2)c2ccccc2)CC1` the figure was 2%; with `CCCNC(=O)c1ccccc1C(=O)NCCC`, 0%.
In the case of `Cc1ccnc(SCCn2c(N3CCCCC3)nc3c2c(=O)n(C)c(=O)n3C)n1` it was 0%.
For `Cc1ccc(-c2cc(C(=O)N3CCCC3)no2)cc1`, the inhibition is 0%.
With `O=C(Nc1cccnc1)c1cc2c(ccc3ccccc32)o1` the figure was 0%; with `CC(=O)Nc1ccc(S(=O)(=O)N2CCC(NC(C)=O)(c3cccc(F)c3)CC2)cc1`, 0%; with `O=C(CNCCC1=CCCCC1)Nc1ccccc1N1CCCCC1`, 0%.
With `CC(=O)Nc1ccc(S(=O)(=O)Nc2nc3n(n2)C(c2ccccc2)CC(=O)N3)cc1` (stereo not given) the figure was 0%.
In the case of `O=C(c1ccc(-c2cccc(C(F)(F)F)c2)o1)N1CCOCC1` it was 0%.
As to `Cc1nnc2n(Cc3ccccc3)c(=O)c3c4c(sc3n12)COC(C(C)C)C4` (stereo not given), the inhibition is 0%.
Consider `COc1ccc(S(=O)(=O)NCC(c2cccnc2)N2CCN(C)CC2)cc1C` (stereo not given), for which the inhibition is 0%.
As to `O=C(Nc1cccc2c1CCCC2)C1CCN(c2nnnn2-c2ccccc2)CC1`, the inhibition was 5%.
On to `O=C(CN1C(=O)CSC1=O)Nc1ccc(N2CCOCC2)cc1`, for which the inhibition is 7%.
In the case of `COc1ccc(NC(=O)C23CCC(C)(C(=O)C2)C3(C)C)cc1` (stereo not given) it was 0%; in that of `COCCNC(=O)NC(=O)COC(=O)Cc1ccc2c(c1)OCCO2`, 4%; in that of `O=C(O)CCc1ccc(-c2ccccc2)n1CC(=O)O`, 0%.
As for `CSc1nc(NC(C)(C)C)nc(Oc2ccc(=O)[nH]n2)n1`, the inhibition was 0%.
In the case of `CCCOC(=O)C1[C@H]2C(=O)N(CCCOC)C[C@]23C=C[C@H]1O3` (stereo not given in full) it was 0%; in that of `Cc1ccccc1-n1nnc2c(=O)oc3ccccc3c21`, 0%.
Consider `Cc1nc2cccc(C(=O)NC3CCCCC3)c2o1`, for which the inhibition was 0%.
With `C/C(=C\c1cc(C(=O)O)c(C)o1)CO` the figure was 0%.
